# Compound activity (PubChem BioAssay)
# HCV inh = blocks hepatitis C virus; AID 651820; 340,000 tested, 3.4% active; Huh7.5.1 HCVcc-Cre infection, luciferase reporter, 44 h; Potency, µM (top dose mostly 41.8 µM), for the others: at the highest dose activity change, negative = inhibition, usual class: inhibitors; further: potency means the concentration at half of the fitted maximal effect
#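 A cell-based infection assay in which seeded cells (1,000 per well) receive test compound after 4 h, are inoculated with HCVcc-Cre at approximately 0.5 moi, and are incubated 44 h before luminescence detection.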
# Pf growth 48h = P. falciparum growth inhibition at 48 hours (one generation). AID 504832. P. falciparum luciferase growth in erythrocytes, 48 h. 310,000 tested, 5.9% active. Potency, µM (titrated, usually from 28.7 µM), for inactives: top-dose activity change, negative = inhibition, actives largely listed as inhibitors; further: potency means the concentration at half of the fitted maximal effect
#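 In quantitative HTS format, infected erythrocytes bearing luciferase-reporter parasites were treated for a single generation at 37 C. Luminescence after adding detection reagent served as the growth measure.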
# HCMV inh = human cytomegalovirus inhibition. HFF cells, HCMV-luciferase reporter, 72 h; active compounds read low. activity change, negative = inhibition, % at 57.5 µM. 410,000 tested, 4.5% active. AID 1259415; in the data active means activity change below about -60%; inconclusive means no clear call, values can overlap the other calls; inactive means above about -39%
#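 Two-dose cell screen: HFF monolayers treated with compounds and infected with luciferase-expressing HCMV at 1 PFU/cell, 72 h at 37C, then lysed for luciferase measurement.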
# Pf growth 96h = P. falciparum growth inhibition at 96 hours | AID 504834 | 320,000 tested, 6.9% active | Potency, µM (series often up to 28.7 µM), without a hit: at the highest dose activity change, negative = inhibition, actives largely listed as inhibitors | P. falciparum luciferase reporter growth, 96 h; further: potency means the concentration at half of the fitted maximal effect
#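 P. falciparum expressing integrated firefly luciferase grown in erythrocytes (2% hematocrit, 0.05% parasitemia final) with compounds for 96 hours at 37 C, 5% CO2. Growth inhibition read as loss of luminescence after adding luciferase detection reagent.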
# * = called active by the depositor; ? = inconclusive; . = no result given; [ ] = dose if it differs, or a comment. Most compounds without a hit are left out; they make up all but 13% or so of the library. Unless noted, the call rests on the fitted dose curve; in most records, active means well fitted inhibition curve with a large enough effect; inconclusive means small, poorly fitted or top-dose-only effect, or another doubt; inactive means no such curve, though single readings can be large or run the other way. On the % scale 0 is the no-effect control and ±100 the full control effect.
SMILES,HCV inh,Pf growth 48h,HCMV inh,Pf growth 96h
COC(=O)NNC(=O)C12CC3CC(CC(C3)C1)C2,10%,3%,6,4.1µM*
CC(C)[N+](C)(CCOC(=O)C1c2ccccc2Oc2ccccc21)C(C)C,?,?,-22,0.015µM*
CCOC(=O)c1oc2ccc(S(=O)(=O)n3nc(-c4ccc(OC)cc4)cc3N)cc2c1C,-5%,?,-67*,8%
COc1ccc(NC(=O)CC2C(=O)N(c3ccccc3)C(=O)N2C2CCCCC2)cc1 (centres undefined),.,.,-4,.
COc1ccccc1N1CCN(c2ccnc3cc(Cl)ccc23)CC1,?,?,-63*,0.47µM*
O=C(Nc1nc2ccsc2c(=O)s1)c1ccco1,-9%,40%,15,27%
Cc1ccc(Nc2c(-c3cccs3)nc3nc(C)cc(C)n23)cc1,.,.,69,.
COc1cc(/C=N/NC(=O)c2cccnc2)ccc1OS(=O)(=O)c1ccc(C)cc1,-1%,4%,-38,3%
Cc1ccc(-c2noc(CCC(=O)NCCN3CCOCC3)n2)cc1,16%,37%,-10,14%
COc1cccc(CSc2nnnn2-c2ccc(O)cc2)c1,17%,9.3µM*,-27,?
Cc1ccc(C)n1-c1ccc(C(=O)NCC2CCCO2)cc1 (centres undefined),7%,-11%,-3,10µM*
Cc1ccc(S(=O)(=O)N2CCCCC2)cc1NC(=O)CCOc1ccccc1,?,-24%,-21,?
Cc1ccc(NC(=O)CSc2nnc3ccc4ccccc4n23)cc1,.,.,1,.
COc1cccc(OC)c1C(=O)Nc1ccccc1N1CCCCC1,?,?,?,39%
COc1ccc2nc(C)cc(NCCN3CCOCC3)c2c1,1%,?,-22,?
CCOc1nc(SCCOc2ccc(C)cc2)nc(N(C)C)n1,-6%,9.3µM*,-10,?
CN(C)c1cccc(C(=O)N(C)C2CCCN(Cc3ccccc3F)C2)c1 (centres undefined),-17%,?,-71*,4.1µM*
Cc1cccc(NC(=S)NC2CCN(Cc3ccccc3)CC2)c1C,-15%,?,-38,?
CC(=O)Oc1cccc2c1C(=O)c1c(OC(C)=O)cc(C(=O)O)cc1C2=O,7.1µM*,3%,-3,0%
COc1ccccc1CNC(=O)CCCn1nc(C)c2c(C)n(-c3ccccc3)nc2c1=O,-26%,-25%,-23,12µM*
OC(COCc1ccco1)CN1CCN(C(c2ccccc2)c2ccccc2)CC1 (centres undefined),?,10µM*,22,6.6µM*
Cc1ccc(C)c(N2CCN(CCCNC(=O)C3COc4ccccc4C3)CC2)c1 (centres undefined),.,.,-40,.
CCc1ccc(Sc2cc(C(=O)NCCCN3CCCC(C)C3)c3ccccc3n2)cc1 (centres undefined),.,.,-61*,.
CC(=O)c1ccc(NC(=O)C2CCC(CNS(=O)(=O)c3cccc4nsnc34)CC2)cc1 (centres undefined),.,.,20,.
COc1cccc(Nc2nnc(SCC(=O)N(CC(C)C)CC(C)C)s2)c1,?,?,17,1.3µM*
SMILES,HCV inh,Pf growth 48h,HCMV inh,Pf growth 96h
COc1ccc(C(O)(CC(C)C)C(CN2CCOCC2)c2ccccc2)cc1 (centres undefined),-6%,12µM*,-83*,?
O=C1CCCc2sccc2N1,14%,19%,-20,3.3µM*
Nc1c(S(=O)(=O)c2ccccc2)c2nc3ccccc3nc2n1/N=C/c1cccc(O)c1,14µM*,-25%,-101*,4%
Cc1cc(C)c(NC(=O)Cn2c(=O)n(CCC(C)C)c(=O)c3cccnc32)c(C)c1,.,.,8,.
O=c1cc(N2CCN(c3cccc(Cl)c3)CC2)[nH]c(=O)n1C1CCCCC1,-32%,-24%,-93*,?
CC(C)(C)OC(=O)NCc1ccc(CNC(=O)c2nc[nH]c2C(=O)N2CCN(c3ccccc3)CC2)cc1,?,13µM*,-6,-27%
CN(Cc1ccccc1)C(=O)c1ccc(NC(=O)Cc2ccc(NC(=O)C3CCCN(C(=O)CCc4ccccc4)C3)cc2)cc1 (centres undefined),2.2µM*,.,-67*,.
CCOC(=O)C1=C(COc2ccccc2)NC(=O)NC1c1cccc([N+](=O)[O-])c1 (centres undefined),?,-17%,-13,?
Cc1cccc(N2CCN(C(=O)c3c4c(nc5ccccc35)C(=O)N(C3CCCCC3)C4)CC2)c1C,.,.,34,.
CCOc1ccc(CNc2ccc(N3CCN(Cc4ccccc4)CC3)cc2)cc1,10µM*,3%,32,9.3µM*
CC(C)C(=O)N1CCC1(C)C(=O)Nc1ccc(-n2cccc2)cc1 (centres undefined),.,.,-5,.
Cc1ccc(-c2nc(S(=O)(=O)c3ccc(C)cc3)c(SCC(=O)Nc3ccc(F)cc3)o2)cc1,.,.,-2,.
Cc1ccccc1-c1nc(CN2CCC(C(=O)NC(C)C)CC2)c(C)o1,.,.,19,.
COc1ccc(NC(=O)c2ccc(COc3ccc(C)cc3)o2)cc1,?,3%,5,5.2µM*
Cc1ccc(S(=O)(=O)Nc2ccccc2-c2ccccc2)cc1,?,-6%,-10,12µM*
O=C(CSc1nnc(-c2cccs2)o1)Oc1ccccc1Cl,.,.,45,.
O=C(/C=C/c1ccc(Cl)cc1)Nc1ccc(N2CCCCC2)cc1,23%,0%,5,-5%
COc1ccc(CN(C)C(=O)c2ccc(NC(=O)CC3SC(N4CCCCC4)=NC3=O)cc2)c(OC)c1 (centres undefined),0%,.,10,.
CC(=O)c1cccc(NCC(=O)Nc2cccc(S(=O)(=O)N3CCCCC3)c2)c1,?,?,-38,?
CC(C)N1CC(O)=C(c2nc3ccccc3c(=O)[nH]2)C1=N,6%,2%,-10,.
COc1ccc(CNC(=O)Cn2c(=O)ccc3cc(S(=O)(=O)N4CCCC4)ccc32)cc1,.,.,23,.
COc1cc(NC(=O)CC2C(=O)N(c3ccc(Cl)cc3)C(=O)N2Cc2cccs2)cc(OC)c1 (centres undefined),.,.,-29,.
CCOC(=O)c1cc(S(=O)(=O)NCc2ccccc2)[nH]n1,.,.,11,.
CC(C)CCNC(=O)c1ccc(NC(=O)N2CCCCc3ccccc32)cc1,.,.,5,.
COCc1cc(N2CCNC[C@@H]2C)ccc1N1CCS(=O)(=O)CC1,.,.,28,.
SMILES,HCV inh,Pf growth 48h,HCMV inh,Pf growth 96h
COc1ccc(OCC(=O)Nc2ccccc2N2CCCCC2)cc1,?,?,6,-22%
CCn1c(=O)cc(OCC(=O)NCCC(C)C)c2ccccc21,-7%,.,39,35%
FC(F)Oc1ccc(-c2csc(=Nc3cccnc3)n2CC2CCCO2)cc1 (centres undefined),11µM*,?,-76*,13µM*
O=C(CS(=O)(=O)Cc1ccccc1)Nc1ccc(Cl)cn1,5%,2%,-23,16%
CCCOP(=O)(OCCC)c1nc(-c2ccccc2)oc1NCc1ccccc1,?,5.9µM*,?,3.7µM*
CC(=O)N1CCCC1c1nc2ccccc2n1Cc1cccc(C)c1 (centres undefined),.,.,3,.
